The supplement of paper PMC11732987, “Enantioselective OTUD7B fragment discovery through chemoproteomics screening and high-throughput optimisation” (Communications Chemistry, 2025)

Legend:
Assay in all cases: log2 ratio of Biotin-Ahx-Ub-VS probe labelling (fragment/DMSO); higher = less target engagement (more negative = stronger competition), active = hit call of the paper (q ≤ 0.05, log2 ratio ≤ -1)
Conditions in all cases: compound concentration: 200 uM; treatment time: 3 h
USP19 = biological target: T1, USP19 (UniProt O94966)
T1 sequence (whole entry): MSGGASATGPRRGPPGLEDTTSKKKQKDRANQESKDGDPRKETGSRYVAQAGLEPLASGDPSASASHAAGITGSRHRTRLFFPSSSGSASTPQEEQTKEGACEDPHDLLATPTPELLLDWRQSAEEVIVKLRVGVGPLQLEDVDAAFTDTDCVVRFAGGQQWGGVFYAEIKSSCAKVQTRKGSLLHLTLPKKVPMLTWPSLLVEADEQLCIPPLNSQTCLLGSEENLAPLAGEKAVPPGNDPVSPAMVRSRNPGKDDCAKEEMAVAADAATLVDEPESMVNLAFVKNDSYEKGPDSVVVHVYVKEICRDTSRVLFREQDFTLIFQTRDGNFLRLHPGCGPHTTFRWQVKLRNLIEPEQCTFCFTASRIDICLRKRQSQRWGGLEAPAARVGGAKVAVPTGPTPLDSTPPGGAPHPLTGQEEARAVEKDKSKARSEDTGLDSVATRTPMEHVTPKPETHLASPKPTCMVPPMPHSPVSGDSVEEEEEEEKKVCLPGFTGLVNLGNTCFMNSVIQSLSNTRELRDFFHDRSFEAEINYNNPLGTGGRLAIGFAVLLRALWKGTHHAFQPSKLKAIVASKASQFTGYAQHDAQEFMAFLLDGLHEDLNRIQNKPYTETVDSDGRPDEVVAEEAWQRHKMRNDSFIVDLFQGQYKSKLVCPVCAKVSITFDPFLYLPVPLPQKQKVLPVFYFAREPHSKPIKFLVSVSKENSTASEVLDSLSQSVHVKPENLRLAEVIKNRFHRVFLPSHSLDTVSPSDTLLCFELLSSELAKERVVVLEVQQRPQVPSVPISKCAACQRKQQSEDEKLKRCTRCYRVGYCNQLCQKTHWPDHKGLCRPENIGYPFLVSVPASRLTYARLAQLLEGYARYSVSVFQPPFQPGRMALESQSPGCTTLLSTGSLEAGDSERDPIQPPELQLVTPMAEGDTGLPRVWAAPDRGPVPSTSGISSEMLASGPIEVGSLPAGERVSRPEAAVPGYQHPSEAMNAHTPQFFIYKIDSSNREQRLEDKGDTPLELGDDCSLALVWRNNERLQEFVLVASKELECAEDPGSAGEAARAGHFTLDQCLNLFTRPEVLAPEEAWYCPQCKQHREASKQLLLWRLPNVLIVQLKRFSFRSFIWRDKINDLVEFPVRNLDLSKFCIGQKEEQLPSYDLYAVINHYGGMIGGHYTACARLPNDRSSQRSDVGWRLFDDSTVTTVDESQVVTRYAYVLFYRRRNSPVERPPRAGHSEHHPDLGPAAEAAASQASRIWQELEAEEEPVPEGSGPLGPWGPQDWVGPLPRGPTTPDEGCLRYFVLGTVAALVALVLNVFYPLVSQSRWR
Outline: (§1)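 Labelled DUBs from HEK293T lysate were NeutrAvidin-enriched, digested with LysC and trypsin, and run by diaPASEF LC-MS/MS. Before that, each 495 µg sample in Tris/CHAPS/IGEPAL buffer with protease inhibitors was treated in triplicate with fragment at 200 µM or vehicle for 3 h, then with Biotin-Ahx-Ub-VS at 0.5 µM final for 1 h. Values are average log2 ratios of fragment over vehicle by unpaired t-test, based on global-median-normalised Spectronaut label-free quantities from proteins with ≥2 unique peptides.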

USP22 = biological target: T2, USP22 (UniProt Q9UPT9)
T2 sequence (whole entry): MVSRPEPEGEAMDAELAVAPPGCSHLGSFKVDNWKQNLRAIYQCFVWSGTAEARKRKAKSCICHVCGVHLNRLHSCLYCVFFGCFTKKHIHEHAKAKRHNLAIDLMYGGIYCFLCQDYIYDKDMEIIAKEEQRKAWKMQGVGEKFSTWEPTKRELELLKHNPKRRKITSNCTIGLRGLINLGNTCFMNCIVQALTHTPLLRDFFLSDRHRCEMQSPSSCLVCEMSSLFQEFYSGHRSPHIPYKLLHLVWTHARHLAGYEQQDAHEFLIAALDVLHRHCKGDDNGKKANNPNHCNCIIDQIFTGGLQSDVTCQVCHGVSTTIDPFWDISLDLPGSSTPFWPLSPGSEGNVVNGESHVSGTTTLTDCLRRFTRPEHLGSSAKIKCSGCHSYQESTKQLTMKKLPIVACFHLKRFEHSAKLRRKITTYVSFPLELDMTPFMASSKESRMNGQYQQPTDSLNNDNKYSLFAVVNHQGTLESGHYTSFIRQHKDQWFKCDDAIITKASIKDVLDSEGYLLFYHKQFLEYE
Outline: as §1

USP24 = USP24 (UniProt Q9UPU5)
Chain of USP24 (Q9UPU5 whole entry): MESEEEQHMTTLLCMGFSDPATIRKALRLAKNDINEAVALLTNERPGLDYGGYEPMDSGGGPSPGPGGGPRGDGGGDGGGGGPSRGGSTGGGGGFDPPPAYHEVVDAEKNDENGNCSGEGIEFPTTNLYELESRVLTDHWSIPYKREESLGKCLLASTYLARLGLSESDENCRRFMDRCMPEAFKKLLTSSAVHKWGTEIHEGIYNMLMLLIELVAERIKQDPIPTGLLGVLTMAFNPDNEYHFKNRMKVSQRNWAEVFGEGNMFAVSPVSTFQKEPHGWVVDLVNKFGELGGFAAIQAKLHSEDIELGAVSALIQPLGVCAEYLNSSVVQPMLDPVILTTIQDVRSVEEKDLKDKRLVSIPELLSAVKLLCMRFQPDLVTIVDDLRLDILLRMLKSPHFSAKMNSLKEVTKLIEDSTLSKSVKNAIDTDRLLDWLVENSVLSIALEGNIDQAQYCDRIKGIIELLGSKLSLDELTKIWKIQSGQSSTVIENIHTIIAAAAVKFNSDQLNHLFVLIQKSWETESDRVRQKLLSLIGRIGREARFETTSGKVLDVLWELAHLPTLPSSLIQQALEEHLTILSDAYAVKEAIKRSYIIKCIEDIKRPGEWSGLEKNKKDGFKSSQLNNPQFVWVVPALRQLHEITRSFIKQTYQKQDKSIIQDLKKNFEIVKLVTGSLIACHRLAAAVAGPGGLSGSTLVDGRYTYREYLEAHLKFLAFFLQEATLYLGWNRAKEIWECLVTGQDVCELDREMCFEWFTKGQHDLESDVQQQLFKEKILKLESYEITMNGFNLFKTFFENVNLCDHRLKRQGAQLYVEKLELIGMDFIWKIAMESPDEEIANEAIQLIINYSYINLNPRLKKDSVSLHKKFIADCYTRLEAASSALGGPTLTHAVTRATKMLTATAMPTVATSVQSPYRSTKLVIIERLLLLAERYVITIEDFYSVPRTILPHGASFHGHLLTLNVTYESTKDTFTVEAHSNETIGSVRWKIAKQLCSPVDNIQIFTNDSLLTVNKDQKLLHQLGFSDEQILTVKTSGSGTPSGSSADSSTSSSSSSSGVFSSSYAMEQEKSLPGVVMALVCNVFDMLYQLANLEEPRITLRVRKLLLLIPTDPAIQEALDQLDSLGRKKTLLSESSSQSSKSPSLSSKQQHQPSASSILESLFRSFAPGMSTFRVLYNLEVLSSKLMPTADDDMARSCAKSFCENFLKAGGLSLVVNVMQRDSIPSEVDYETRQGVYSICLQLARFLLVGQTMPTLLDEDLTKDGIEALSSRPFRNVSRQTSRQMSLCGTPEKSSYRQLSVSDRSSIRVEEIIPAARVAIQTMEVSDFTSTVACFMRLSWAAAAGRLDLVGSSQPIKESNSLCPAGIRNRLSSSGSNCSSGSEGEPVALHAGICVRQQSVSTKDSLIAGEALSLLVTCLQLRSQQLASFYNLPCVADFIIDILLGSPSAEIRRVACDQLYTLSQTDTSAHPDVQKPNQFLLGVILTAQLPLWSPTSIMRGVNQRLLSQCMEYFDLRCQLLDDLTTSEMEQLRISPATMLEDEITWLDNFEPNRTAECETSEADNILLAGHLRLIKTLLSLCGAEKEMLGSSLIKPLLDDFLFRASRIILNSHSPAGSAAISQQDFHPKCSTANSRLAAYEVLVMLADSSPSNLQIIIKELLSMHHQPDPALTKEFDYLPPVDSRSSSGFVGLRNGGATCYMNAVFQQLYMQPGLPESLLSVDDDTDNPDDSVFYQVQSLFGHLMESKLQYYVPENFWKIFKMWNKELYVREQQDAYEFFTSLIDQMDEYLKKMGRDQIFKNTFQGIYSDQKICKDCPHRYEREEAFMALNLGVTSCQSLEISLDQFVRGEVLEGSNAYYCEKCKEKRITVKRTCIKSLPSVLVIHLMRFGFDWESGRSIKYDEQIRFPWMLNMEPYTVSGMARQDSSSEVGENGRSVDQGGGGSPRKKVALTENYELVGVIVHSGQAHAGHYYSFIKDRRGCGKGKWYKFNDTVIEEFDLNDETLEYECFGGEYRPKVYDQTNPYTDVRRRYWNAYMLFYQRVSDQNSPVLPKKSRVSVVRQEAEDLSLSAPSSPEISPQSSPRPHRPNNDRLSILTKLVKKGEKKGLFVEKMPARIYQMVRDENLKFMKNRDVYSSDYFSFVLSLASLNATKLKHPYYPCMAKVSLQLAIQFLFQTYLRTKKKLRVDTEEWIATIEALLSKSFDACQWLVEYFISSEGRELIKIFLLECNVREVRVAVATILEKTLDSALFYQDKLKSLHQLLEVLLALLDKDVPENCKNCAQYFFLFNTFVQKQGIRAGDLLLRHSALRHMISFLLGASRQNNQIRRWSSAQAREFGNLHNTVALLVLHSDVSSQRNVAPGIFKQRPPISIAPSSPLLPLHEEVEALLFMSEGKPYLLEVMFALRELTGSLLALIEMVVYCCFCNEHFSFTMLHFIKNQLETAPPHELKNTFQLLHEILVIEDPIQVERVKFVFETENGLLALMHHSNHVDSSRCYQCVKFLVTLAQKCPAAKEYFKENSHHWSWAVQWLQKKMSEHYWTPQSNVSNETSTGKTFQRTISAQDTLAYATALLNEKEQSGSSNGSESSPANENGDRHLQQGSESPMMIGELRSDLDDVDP
Outline: as §1

USP25 = biological target: T3, USP25 (UniProt Q9UHP3)
T3 sequence (whole entry): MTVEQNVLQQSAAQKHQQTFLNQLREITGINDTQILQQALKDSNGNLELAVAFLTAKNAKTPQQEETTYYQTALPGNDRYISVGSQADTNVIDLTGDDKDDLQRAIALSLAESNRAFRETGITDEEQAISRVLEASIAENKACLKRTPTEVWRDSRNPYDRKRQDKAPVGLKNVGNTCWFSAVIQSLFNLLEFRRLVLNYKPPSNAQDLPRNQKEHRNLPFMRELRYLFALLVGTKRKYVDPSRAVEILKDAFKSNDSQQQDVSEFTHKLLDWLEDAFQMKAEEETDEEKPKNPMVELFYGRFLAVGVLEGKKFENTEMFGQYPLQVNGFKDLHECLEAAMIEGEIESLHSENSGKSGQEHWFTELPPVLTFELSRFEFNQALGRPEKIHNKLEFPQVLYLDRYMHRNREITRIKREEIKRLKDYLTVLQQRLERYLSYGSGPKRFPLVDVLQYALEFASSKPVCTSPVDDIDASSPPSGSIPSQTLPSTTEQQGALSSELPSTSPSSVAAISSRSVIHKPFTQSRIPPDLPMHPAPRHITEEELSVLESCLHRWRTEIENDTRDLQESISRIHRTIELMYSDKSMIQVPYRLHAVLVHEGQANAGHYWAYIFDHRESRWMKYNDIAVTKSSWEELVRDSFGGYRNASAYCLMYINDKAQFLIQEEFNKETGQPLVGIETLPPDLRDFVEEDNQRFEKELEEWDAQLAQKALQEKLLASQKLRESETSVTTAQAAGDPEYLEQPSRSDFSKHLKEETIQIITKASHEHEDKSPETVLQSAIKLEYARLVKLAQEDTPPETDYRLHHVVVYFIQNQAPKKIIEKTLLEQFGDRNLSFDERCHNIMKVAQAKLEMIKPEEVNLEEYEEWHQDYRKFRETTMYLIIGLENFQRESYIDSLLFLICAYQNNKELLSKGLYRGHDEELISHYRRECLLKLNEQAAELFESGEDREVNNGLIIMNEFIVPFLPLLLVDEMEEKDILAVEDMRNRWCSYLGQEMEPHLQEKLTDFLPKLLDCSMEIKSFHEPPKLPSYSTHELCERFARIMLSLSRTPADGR
Outline: as §1

USP28 = biological target: T4, USP28 (UniProt Q96RU2)
T4 sequence (whole entry): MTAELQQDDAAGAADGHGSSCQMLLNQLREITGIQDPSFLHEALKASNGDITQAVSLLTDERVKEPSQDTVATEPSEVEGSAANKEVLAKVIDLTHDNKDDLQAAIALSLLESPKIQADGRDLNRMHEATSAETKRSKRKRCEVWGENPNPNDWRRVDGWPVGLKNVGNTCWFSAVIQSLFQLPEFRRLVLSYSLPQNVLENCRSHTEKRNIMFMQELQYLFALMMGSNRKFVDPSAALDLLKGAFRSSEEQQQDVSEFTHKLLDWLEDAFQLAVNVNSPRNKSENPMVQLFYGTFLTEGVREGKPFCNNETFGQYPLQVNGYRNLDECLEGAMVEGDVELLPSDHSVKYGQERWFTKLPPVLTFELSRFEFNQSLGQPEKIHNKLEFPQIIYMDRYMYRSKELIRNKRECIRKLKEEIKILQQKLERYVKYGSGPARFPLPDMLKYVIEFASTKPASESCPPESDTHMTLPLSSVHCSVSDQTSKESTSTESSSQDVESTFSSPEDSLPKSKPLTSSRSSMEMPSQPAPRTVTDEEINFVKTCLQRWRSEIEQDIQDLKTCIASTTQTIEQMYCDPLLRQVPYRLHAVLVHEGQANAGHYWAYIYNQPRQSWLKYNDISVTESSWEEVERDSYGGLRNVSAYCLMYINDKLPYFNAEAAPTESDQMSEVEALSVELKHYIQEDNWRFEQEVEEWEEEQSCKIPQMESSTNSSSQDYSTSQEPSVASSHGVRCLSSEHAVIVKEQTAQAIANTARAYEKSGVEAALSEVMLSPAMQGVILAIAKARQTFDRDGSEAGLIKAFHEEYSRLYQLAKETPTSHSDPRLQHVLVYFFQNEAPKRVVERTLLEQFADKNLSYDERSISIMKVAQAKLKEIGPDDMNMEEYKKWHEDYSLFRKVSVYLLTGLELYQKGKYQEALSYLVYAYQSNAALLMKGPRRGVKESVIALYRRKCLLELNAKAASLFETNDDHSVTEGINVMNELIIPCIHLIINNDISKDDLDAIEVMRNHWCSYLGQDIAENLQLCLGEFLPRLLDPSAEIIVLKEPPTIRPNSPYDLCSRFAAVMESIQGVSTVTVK
Outline: as §1

Measured: log2 ratio of Biotin-Ahx-Ub-VS probe labelling

Cc1ccccc1C1(CNC(=O)CCl)CCOCC1
inactive: USP19 -0.115 | USP22 -0.0958 | USP24 -0.178 | USP25 -0.264 | USP28 -0.284
